Measured values: PubChem BioAssay (NCI)
The panel holds about 79,000 compounds, 15% with a hit somewhere; the sample as a whole holds those more often. Unmarked numbers belong to inactive results. Active and inactive are the calls of the source. Rule as the data show it: active = growth inhibition above about 70%; inactive = the rest.

Experiments:
[1] = NCI Yeast Anticancer Drug Screen. Data for the rad50 strain (AID 155);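 also: 0% = growth of vehicle-only cultures of the same strain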; settings: S. cerevisiae rad50 strain growth inhibition, hits give high values
In short: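 Yeast carrying a defined DNA repair defect were exposed to test compounds, and growth was compared with vehicle-treated controls to give percent inhibition.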

[2] = NCI Yeast Anticancer Drug Screen. Data for the mec2-1 strain (AID 157); settings: S. cerevisiae mec2-1 strain, hits give high values
In short: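 Vehicle-treated cultures served as reference for growth inhibition of compound-exposed mec2-1 yeast.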

[3] = NCI Yeast Anticancer Drug Screen. Data for the sgs1 mgt1 strain (AID 161);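 also: 0% = growth of cultures given vehicle only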; settings: S. cerevisiae sgs1 mgt1 strain, hits give high values
In short: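 Test agents were incubated with a DNA-repair-mutant yeast strain. Growth was then read and compared against vehicle-treated controls.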

[4] = NCI Yeast Anticancer Drug Screen. Data for the cln2 rad14 strain (AID 165);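 also: 0% = growth equal to vehicle treated cultures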; settings: S. cerevisiae cln2 rad14 strain, hits give high values
In short: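 Each compound was tested on cln2 rad14 yeast. Inhibition of growth was calculated against vehicle-exposed controls.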

[5] = NCI Yeast Anticancer Drug Screen. Data for the bub3 strain (AID 167); settings: S. cerevisiae bub3 mutant strain, hits give high values
In short: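 Compounds were applied to a genetically altered yeast strain carrying a cell-cycle control defect. Growth inhibition was scored against vehicle-treated controls.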

[6] = NCI Yeast Anticancer Drug Screen. Data for the mlh1 rad18 strain (AID 175); settings: S. cerevisiae mlh1 rad18 strain growth inhibition, hits give high values
In short: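 Vehicle-treated cultures served as the reference for growth inhibition in a yeast strain carrying DNA damage repair alterations exposed to each compound.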

[7] = at 5.0 µM (retest, dose inferred, filed as 0.5)
[8] = at 50.0 µM (retest, dose inferred, filed as 5.0)

Row | Compound | growth inhibition [1, 7] | growth inhibition [1, 8] | growth inhibition ([1]; at 50.0 µM) | growth inhibition [2, 7] | growth inhibition [2, 8] | growth inhibition ([2]; at 50.0 µM) | growth inhibition [3, 7] | growth inhibition [3, 8] | growth inhibition ([3]; at 50.0 µM) | growth inhibition [4, 7] | growth inhibition [4, 8] | growth inhibition ([4]; at 50.0 µM) | growth inhibition [5, 7] | growth inhibition [5, 8] | growth inhibition ([5]; at 50.0 µM) | growth inhibition [6, 7] | growth inhibition [6, 8] | growth inhibition ([6]; at 50.0 µM)
1 | CCCCCC(=O)NNc1ccccc1 | 18% | 89% (active) | 85.3% (active) | 1% | 76% (active) | 42.6% | 5% | 48% | 80% (active) | 0% | 51% | 78% (active) | 9% | 95% (active) | 83.1% (active) | 22% | 93% (active) | 90.8% (active)
2 | N#Cc1cn(-c2c3ccccc3nc3ccccc23)c(=O)[nH]c1=O | 16% | 67% | 58.4% | -9% | 52% | 39.9% | 3% | 30% | 49.6% | 21% | 70% (active) | 48.3% | 15% | 59% | 21.8% | 14% | 77% (active) | 76.2% (active)
3 | O=NNc1ncc(Sc2ccccc2)nc1Sc1ccccc1 | -14% | -8% | -0.45% | -11% | 13% | -24.9% | -3% | 20% | 45.5% | 3% | 11% | 15.5% | -13% | -11% | -9.1% | 4% | 12% | 71.8% (active)
4 | COc1ccc2nc3cc(Cl)ccc3c(Nc3ccc(S(N)(=O)=O)cc3)c2c1 | 0% | 17% | 37.5% | 0% | 9% | -11.4% | 0% | 5% | -6.05% | 9% | 3% | -8.25% | -1% | 2% | -11.4% | 1% | 2% | -6.5%
5 | CCOC(=O)C(CC)(CCc1ccccc1[N+](=O)[O-])C(=O)OCC | 8% | -24% | 61.2% | -3% | -2% | -6.6% | 9% | 37% | 39.2% | 0% | -17% | -18.1% | 6% | 24% | 75.9% (active) | 17% | 13% | 60.9%
6 | Cc1ccc2c(c1)CSCCO2 | 86% (active) | 99% (active) | 99.3% (active) | 87% (active) | 100% (active) | 99.7% (active) | 87% (active) | 99% (active) | 99.5% (active) | 50% | 100% (active) | 99.3% (active) | 90% (active) | 99% (active) | 99.5% (active) | 92% (active) | 99% (active) | 99.5% (active)
7 | O=C1Nc2c(Cl)cc(Cl)cc2/C1=N/N=C/c1ccccc1O | 12% | 41% | 3.5% | 13% | 42% | 17.1% | 10% | 41% | 87.2% (active) | 15% | 48% | 89.8% (active) | 18% | 54% | 88.2% (active) | 15% | 72% (active) | 91% (active)
8 | O=C(O)C(Cc1ccccc1)N=Cc1ccc(O)cc1 (centres undefined) | 70% (active) | 97% (active) | 11.1% | 58% | 99% (active) | 11.8% | 79% (active) | 98% (active) | 6.8% | 33% | 97% (active) | 43.8% | 43% | 98% (active) | 20.2% | 68% | 98% (active) | -1.05%
9 | O=C1c2cc(O)ccc2C(=O)c2c1ccc(O)c2O | 11% | 98% (active) | 98.7% (active) | 14% | 99% (active) | 97.2% (active) | 12% | 98% (active) | 96.5% (active) | 12% | 97% (active) | 90.7% (active) | 4% | 98% (active) | 97.8% (active) | 4% | 99% (active) | 98.2% (active)
10 | Cc1cc(C)c(Cc2cc(C(C)(C)C)cc(C)c2O)cc1Cc1cc(C(C)(C)C)cc(C)c1O | -2% | 10% | 51.4% | -5% | 24% | 49.4% | 2% | 27% | 63.6% | -16% | 19% | 69.3% | -4% | 26% | 49.9% | 2% | 33% | 71% (active)
11 | NC(=S)Nc1c(Br)cc(Br)cc1Br | -1% | 91% (active) | 62.5% | 1% | 90% (active) | 33.5% | -1% | 84% (active) | 34.8% | 3% | 88% (active) | 23.1% | -6% | 80% (active) | 74% (active) | 2% | 88% (active) | 47%
12 | Nc1ccccc1N=Nc1c(S(=O)(=O)O)cc2cc(S(=O)(=O)O)cc(O)c2c1O | 17% | 23% | -24% | 3% | 5% | -10.9% | -3% | 11% | -27.6% | 34% | -10% | 27.9% | 17% | 12% | -33.5% | 5% | 7% | -33.9%
13 | CCCCCCCCCCCCCC(N)c1ccc(C)cc1 (centres undefined) | 60% | 97% (active) | 99% (active) | 0% | 98% (active) | 99.2% (active) | 99% (active) | 98% (active) | 99.5% (active) | 3% | 97% (active) | 97.7% (active) | 13% | 97% (active) | 98.5% (active) | 33% | 97% (active) | 98.3% (active)
14 | CN(C)/C(N)=N\c1nc2ccc(Cl)cc2s1 | -13% | 15% | 10.9% | -4% | -17% | 11.4% | -17% | 4% | 8.3% | -20% | -10% | 15.9% | -1% | 12% | -11.1% | -3% | 48% | 9.05%
15 | O=[N+]([O-])/C=C/c1ccco1 | 59% | 99% (active) | 99.5% (active) | 9% | 100% (active) | 99.3% (active) | 16% | 100% (active) | 88.8% (active) | 8% | 99% (active) | 98.5% (active) | 3% | 99% (active) | 98.9% (active) | 22% | 99% (active) | 98.9% (active)
16 | CCC(=O)N(CCC(C)C)c1ccccc1 | 3% | 7% | 11.8% | -2% | 2% | -2.15% | 0% | 1% | -8.65% | 3% | 4% | 41.1% | 3% | -11% | -18.6% | 3% | 2% | -11.9%
17 | S=C(C#Cc1ccccc1)Nc1ccccc1 | -73% | 87% (active) | 99.3% (active) | -36% | 97% (active) | 99.4% (active) | -30% | 96% (active) | 96.7% (active) | -37% | 94% (active) | 99% (active) | -47% | 96% (active) | 99% (active) | -93% | 94% (active) | 99% (active)
18 | CCCCCCCCCCS(=O)(=O)Nc1ccc(C(=O)NN)cc1 | 60% | 83% (active) | 92.6% (active) | 29% | 48% | 71% (active) | 42% | 82% (active) | 89.5% (active) | 54% | 80% (active) | 91% (active) | 48% | 82% (active) | 79% (active) | 69% | 87% (active) | 92.7% (active)
